The values below come from publication PMC5540273 (PLoS ONE, 2017).

SMILES strings stand for the structures.

What all share (details): concentration: 1 μM,replicates: in singlicate; n = 1
Assay [1] concerns AAK1.
Assay [2] deals with ABL1-nonphosphorylated.
Assay [3] concerns ABL1-phosphorylated.
Assay [4] relates to ABL2.
The subject of assay [5] is ACVR1B.
The test system of assay [6] is ACVR1.
The subject of assay [7] is ACVR2A.
Assay [8] deals with ACVR2B.
The subject of assay [9] is ACVRL1.
Assay [10] concerns T1, ADCK3.
T1 construct: gene CABC1
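Note: KINOMEscan kinase panel screen.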

As for `CN(c1ccc2c(c1)nc(NCc1ccc(F)cc1)n2C)c1ccnc(Nc2ccc(CS(C)(=O)=O)cc2)n1.Cl` [GW813244], the “%Inh” value is listed as 30% in assay [1]; 97.2% in assay [2]; 79% in assay [3]; 75% in [4]; 3% in assay [5]; 17% in [6]. For the same compound, the “%Inh” value in [7], in assay [8], in assay [9] and in assay [10] was 0% in each case.

For the compound `C[C@@H]1CNc2c(sc3ccc4nc(-c5ccc(O)cc5)ccc4c23)C(=O)N1`, the “%Inh” value is 29% in assay [1]; 48% in assay [2]; 10% in [3]; 3% in assay [4]; 22% in assay [5]; 11% in [6]. The “%Inh” value in assay [7] amounted to 8%; in assay [8], 52%; in assay [9], 45%; in [10] it was 0%.

`Cc1cccc2c(-c3ccncc3)c(-c3ccc(F)cc3)nn12.Cl` [GW461487]: the “%Inh” value in assay [1] is given as 14%; in assay [2], 0%; in assay [3], 0%; in assay [4] it was 5%; in assay [5], 18%; in assay [6], 9%. In addition, the “%Inh” value stood at 0% in assay [7], 11% in assay [8], 0% in assay [9] and 18% in [10].

Turning to `COc1cc2c(Nc3ccc(NC(=O)c4ccccc4)cc3)ncnc2cc1OCCCN1CCOCC1` [GSK301329], the “%Inh” value came out at 0% in assay [1]; 16% in assay [2]; 0% in assay [3]; 20% in [4]; 0% in assay [5]; 0% in assay [6]. Moreover, the “%Inh” value is on record as 0% in [7], 0% in assay [8], 0% in assay [9] and 10% in [10].

In the case of `COc1cccc(OC)c1C(=O)Nc1cccc(-c2nn3ccccc3c2-c2ccnc(Nc3cccc(F)c3)n2)c1` [GSK361065], the “%Inh” value was 0% in assay [1]; 28% in [2]; 18% in assay [3]; 100% in assay [4]; 15% in assay [5]; 17% in assay [6]. Further, the “%Inh” value in assay [7] amounted to 7%; in assay [8] it was 27%; in [9], 7%; in assay [10], 0%.

Take `Cc1cccc(-c2nc(Nc3ccncc3)c3sccc3n2)n1` [GW869641]: the “%Inh” value in assay [1] stood at 25%; in assay [2] it was 0%; in assay [3], 16%; in [4], 0%; in assay [5] it was 96.5%; in [6] it was 0%. Also, the “%Inh” value was found to be 42% in [7], 41% in assay [8], 14% in [9] and 0% in assay [10].

Turning to `CN(c1cccc(CNc2nc(Nc3ccc4c(c3)CC(=O)N4)ncc2C(F)(F)F)c1)S(C)(=O)=O`, the “%Inh” value in assay [1] turned out to be 51%; in assay [2] it was 46%; in assay [3], 3%; in [4], 16%; in assay [5], 0%; in assay [6], 0%. The “%Inh” value in assay [7], in [8], in assay [9] and in assay [10] was 0% in each case.

For `COc1cc2ncn(-c3cc(OCC4CCCCC4)c(C(N)=O)s3)c2cc1OC` [GSK204559], the “%Inh” value was 55% in [1]; 0% in assay [2]; 0% in assay [3]; 14% in assay [4]; 0% in assay [5]; 5% in [6]. The “%Inh” value in [7] is 18%; in [8], 32%; in assay [9] it was 0%; in assay [10] it was 11%.

Regarding `O=C(Nc1cccc(Oc2ccc3nccn3n2)c1)Nc1cccc(C(F)(F)F)c1`, the “%Inh” value in [1] is recorded as 0%; in assay [2] it was 98.2%; in [3] it was 15%; in [4], 71%; in assay [5] it was 0%; in [6], 0%. The “%Inh” value in [7] stood at 22%; in [8], 9%; in assay [9], 0%; in [10] it was 0%.

In the case of `CCCC(=O)Nc1n[nH]c2ncccc12` [SB-601436], the “%Inh” value in assay [1] came to 0%; in assay [2], 24%; in assay [3] it was 0%; in assay [4] it was 0%; in [5], 0%; in [6], 5%. In addition, the “%Inh” value in assay [7], in assay [8], in assay [9] and in assay [10] was 0% throughout.

Take `COc1cccc(CNC(=O)NC2CCN(c3ccnc(Nc4cc(OC)c(OC)c(OC)c4)n3)C2)c1` (stereo not shown) [GSK1379765]: the “%Inh” value in assay [1] amounted to 54%; in [2], 0%; in assay [3] it was 0%; in [4], 20%; in assay [5] it was 0%; in assay [6] it was 0%. Moreover, the “%Inh” value is given as 0% in assay [7], 14% in assay [8], 0% in assay [9] and 24% in assay [10].

As for `C[C@@H]1CNc2c(sc3ccc4nc(-c5ccncc5)ccc4c23)C(=O)N1`, the “%Inh” value was 49% in [1]; 38% in assay [2]; 11% in [3]; 0% in assay [4]; 0% in assay [5]; 0% in assay [6]. Moreover, the “%Inh” value came to 1% in assay [7], 30% in assay [8], 10% in assay [9] and 0% in assay [10].

Take `NC(=O)c1ccc(-c2cc3ncnc(SCC(=O)O)c3s2)cc1`: the “%Inh” value in assay [1] worked out at 4%; in [2], 57%; in assay [3] it was 20%; in assay [4] it was 0%; in [5] it was 0%; in assay [6], 0%. Besides, the “%Inh” value in assay [7] is 8%; in [8], 17%; in assay [9] it was 0%; in [10], 25%.

For `c1ccc(Oc2ccc(Nc3ccnc4ccc(-c5ccccn5)cc34)cc2)cc1` [GW407034], the “%Inh” value in assay [1] is on record as 13%; in assay [2] it was 0%; in [3], 0%; in [4] it was 17%; in assay [5] it was 0%; in assay [6], 5%. Also, the “%Inh” value in assay [7] was determined as 6%; in assay [8], 13%; in assay [9], 0%; in assay [10], 12%.

For the compound `C[C@@H](Oc1cc(-n2cnc3ccc(-c4ccncc4)cc32)sc1C(N)=O)c1ccccc1Cl` [GSK483724], the “%Inh” value in assay [1] is on record as 60%; in assay [2] it was 0%; in assay [3] it was 0%; in [4], 21%; in [5], 0%; in assay [6] it was 32%. Further, the “%Inh” value in assay [7] is 0%; in assay [8] it was 0%; in assay [9] it was 0%; in [10], 52%.

With `CCn1c(-c2nonc2N)nc2cncc(Br)c21` [SB-738004], the “%Inh” value in assay [1] was 67%; in [2], 0%; in [3], 0%; in [4], 0%; in [5], 30%; in [6], 0%. The “%Inh” value in assay [7] is on record as 0%; in [8], 9%; in [9], 0%; in [10] it was 25%.
